Reference: PubChem BioAssay AID1906 (The Scripps Research Institute Molecular Screening Center, 2009)
Out of some 300,000 compounds screened, about 1,500 (0.5%) were called active. Shown is part of a subset that was picked to be rich in actives. Values without a mark were called inactive.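 How the source made its calls: active means inhibition above the mean of all tested compounds plus 3 SD, set per screening campaign (cut at about 17% in these data); inactive means the rest.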

The molecules below were run on cathepsin L1 (Fasciola hepatica) (assay: Fasciola hepatica cathepsin L1 inhibitors, primary screen, counter-screen for PFM18AAP inhibitor project, biochemical, QFRET, fluorogenic peptide substrate (AID 1906;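 further: 0% = plate median of test compound wells and 100% = 1 µM Z-Phe-Ala-diazomethylketone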)). Settings: recombinant F. hepatica cathepsin L1, Z-Leu-Arg-MCA fluorescence; at 5.96 µM; hits give high values.
COC(C[C@@H]1O[C@@H]1C(=O)[C@@H](C)OCc1ccccc1)OC was tested, and the inhibition was 9.96%.
COc1ccc(CN(C)C(=O)CC(c2ccccc2)c2ccccc2)cc1 was tested, and the inhibition was 2.03%.
With COc1ccc(CNC(=O)CCn2cccc2)cc1 the inhibition was 17.3% (active).
In the case of COc1cc(OC)nc(NC(=O)CCl)n1, the inhibition was 19.4% (active).
Cc1cccc(NC(=O)CSc2nnc(CCNC(=O)OC(C)(C)C)o2)c1C was tested, and the inhibition was -2.25%.
With CC(C)(O)C(=O)NN(C(=O)c1ccccc1)c1cccc(Br)c1 the inhibition was -2.56%.
Cc1ccccc1OCC(=O)Nc1nnc(S(=O)(=O)N2CCCC2)s1 gave an inhibition of 3.28%.
Cc1ccccc1-c1ccc(Nc2ccc(C(=O)N3CCOCC3)cc2)nn1 was tested, and the inhibition was 0.35%.
Work on Cn1cc(S(=O)(=O)Nc2ccc(Cl)cc2Cl)c(=O)n(C)c1=O yielded an inhibition of -0.98%.
With CC1CC(C)CN(CCC(=O)Nc2ccc3c(c2)CCC3)C1 (configuration not stated) the inhibition was 40.7% (active).
COc1ccccc1CNC(=O)[C@@H]1CCCN1C(=O)[C@@H]1Cc2ccccc2CN1C(=O)OC(C)(C)C was tested, and the inhibition was 7.62%.
C[C@H](NC(=O)OC(C)(C)C)c1nnc(SCC(=O)Nc2ccc(Br)cc2)o1 was tested, and the inhibition was 9.5%.
CCn1c(SCC(=O)NC2=NCCS2)nnc1C(C)NC(=O)c1ccccc1F (configuration not stated) was tested, and the inhibition was -7.21%.
Molecule CCOC(=O)Nc1sc(C(=O)N(C)C)c(C)c1C(=O)OCC has an inhibition of 3.33%.
In the case of COc1ccc(C(C(=O)NC2CCCCC2)N(C(=O)CCl)c2ccccc2Cl)cc1 (configuration not stated), the inhibition was 25.3% (active).
For CCOC(=O)C1=C(c2ccc(OC)cc2)C(=O)c2ccccc2C1=O, the inhibition was 28.8% (active).
In the case of C=CCNC(=O)CSc1nc2scc(-c3ccco3)c2c(=O)n1CC=C, the inhibition was 35.5% (active).
Molecule CCOc1cc(N2CCOCC2)c(OCC)cc1NC(=O)COc1cccc2cccnc12 has an inhibition of -0.24%.
In the case of CCSc1nc2c(c(=O)[nH]1)C(c1cccnc1)C(C(=O)OC(C)C)=C(C)N2 (configuration not stated), the inhibition was 4.8%.
With CNc1nc(SC)nc(N(C#N)CC(=O)OC)n1 the inhibition was 42.3% (active).
For COc1ccccc1C(=O)Nc1ccc(OCc2nnc3c4ccccc4c(C)nn23)cc1, the inhibition was -0.1%.
COc1ccc(NC(=O)CN(C)C(=O)CNC(=O)C2CCCCC2)cc1 gave an inhibition of -1.07%.
For O=C(CCl)NNc1cccc(Cl)n1, the inhibition was 87.5% (active).
Work on O=C(Cc1c(O)c2ccccc2[nH]c1=O)NCc1ccccc1 yielded an inhibition of 0.35%.
Work on COc1cccc(-c2cc3nc4c(c(N5CCC6(CC5)OCCO6)n3n2)CCCC4)c1 yielded an inhibition of 1.28%.
Work on COc1ccc(C(C(=O)NC2CCCCC2)N(C(=O)c2snc(C(N)=O)c2N)c2ccccc2OC)cc1 (configuration not stated) yielded an inhibition of -2.13%.
O=C(NC(=S)NC1CCS(=O)(=O)C1)c1cccc([N+](=O)[O-])c1 (configuration not stated) showed an inhibition of -1.84%.
For CCCCC(CC)CNCc1cccn1CCN1CCOCC1 (configuration not stated), the inhibition was -3.94%.
CCc1c(C)nc(SCC(=O)NC2CCCC2)[nH]c1=O showed an inhibition of 0.66%.
Molecule O=C1c2ccccc2-c2ncnc3c(N4CCOCC4)cc(N4CCOCC4)c1c23 has an inhibition of 3.65%.
CC(C(=O)NCCc1ccc(S(N)(=O)=O)cc1)N1C(=O)CC(C)(C)Sc2ccccc21 (configuration not stated) showed an inhibition of 3.12%.
For COc1ccc(Cl)cc1NC(=O)c1cccc(N2C(=O)C3CC=CCC3C2=O)c1 (configuration not stated), the inhibition was 0.1%.
CCOC(=O)NN1C(=O)c2ccccc2NC1c1cccc(O)c1 (configuration not stated) showed an inhibition of 7.1%.
Work on O=C(COC(=O)c1cc(S(=O)(=O)N2CCCCC2)ccc1Cl)NCc1ccco1 yielded an inhibition of -8.1%.
For CCOC(=O)c1c(-c2ccc(C)cc2)csc1/N=C(\C)C1=C(O)c2ccccc2C1=O, the inhibition was 1.32%.
Cc1ccc(NC(=O)Nc2cccnc2)cc1 showed an inhibition of -1.42%.
Work on CCc1noc(C)c1C(=O)N1CCCC(N2CCN(c3ccc(F)cc3)CC2)C1 (configuration not stated) yielded an inhibition of -0.72%.
Cc1ccc(OCCNC(=O)CCNS(=O)(=O)c2ccc(Br)cc2)cc1 gave an inhibition of 0.55%.
For Cc1cc(CNC(=O)C2CCC(=O)N(CCc3ccc(Cl)cc3)C2)no1 (configuration not stated), the inhibition was 1.95%.
In the case of Cc1ccc(S(=O)(=O)CC(=O)Nc2nnc(C)s2)cc1, the inhibition was -3.43%.
With COc1ccc(C2=NS(=O)(=O)N(C)C(C(=O)NC(C)c3ccccc3)=C2)cc1 (configuration not stated) the inhibition was 11.2%.
In the case of O=C(NCc1ccco1)c1nc(-c2ccccc2)n(-c2ccccc2)n1, the inhibition was -1.81%.
In the case of C/C(=N\NC(=O)c1cccnc1)c1ccc(-c2ccccc2)cc1, the inhibition was 2.6%.
CC1CN/C(=C\C(=O)c2ccc(Br)cc2)C(=O)N1 (configuration not stated) showed an inhibition of 0.61%.
CC(N)C12CC3CC(CC(O)(C3)C1)C2 (configuration not stated) showed an inhibition of -3.06%.
COC(=O)c1scc(S(=O)(=O)C(C)(C)C)c1-n1cccc1 was tested, and the inhibition was -3.59%.
For O=C(CCl)Nc1cccc(CP(=O)(c2ccccc2)c2ccccc2)c1, the inhibition was 72% (active).
